# ASK1 inh = inhibitors of human ASK1 kinase | AlphaScreen MKK6 phosphorylation by ASK1, luminescence | inhibition, % at 7.44 µM | Q99683 | hit rate 0.99% among 22,000; in the data active means inhibition above about 35%;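 further: 0% = median of compound wells and 100% = no enzyme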
# ULK1 inh = blocks human autophagy kinase ULK1 | O75385 | AlphaScreen Atg13 phosphorylation by ULK1, luminescence | inhibition, % at 5.96 µM | hit rate 1.9% among 30,000 | AID 1259251; in the data active means inhibition above about 43%;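 further: 0% = median of compound wells and 100% = no enzyme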
# Target sequence (O75385 whole entry, looked up): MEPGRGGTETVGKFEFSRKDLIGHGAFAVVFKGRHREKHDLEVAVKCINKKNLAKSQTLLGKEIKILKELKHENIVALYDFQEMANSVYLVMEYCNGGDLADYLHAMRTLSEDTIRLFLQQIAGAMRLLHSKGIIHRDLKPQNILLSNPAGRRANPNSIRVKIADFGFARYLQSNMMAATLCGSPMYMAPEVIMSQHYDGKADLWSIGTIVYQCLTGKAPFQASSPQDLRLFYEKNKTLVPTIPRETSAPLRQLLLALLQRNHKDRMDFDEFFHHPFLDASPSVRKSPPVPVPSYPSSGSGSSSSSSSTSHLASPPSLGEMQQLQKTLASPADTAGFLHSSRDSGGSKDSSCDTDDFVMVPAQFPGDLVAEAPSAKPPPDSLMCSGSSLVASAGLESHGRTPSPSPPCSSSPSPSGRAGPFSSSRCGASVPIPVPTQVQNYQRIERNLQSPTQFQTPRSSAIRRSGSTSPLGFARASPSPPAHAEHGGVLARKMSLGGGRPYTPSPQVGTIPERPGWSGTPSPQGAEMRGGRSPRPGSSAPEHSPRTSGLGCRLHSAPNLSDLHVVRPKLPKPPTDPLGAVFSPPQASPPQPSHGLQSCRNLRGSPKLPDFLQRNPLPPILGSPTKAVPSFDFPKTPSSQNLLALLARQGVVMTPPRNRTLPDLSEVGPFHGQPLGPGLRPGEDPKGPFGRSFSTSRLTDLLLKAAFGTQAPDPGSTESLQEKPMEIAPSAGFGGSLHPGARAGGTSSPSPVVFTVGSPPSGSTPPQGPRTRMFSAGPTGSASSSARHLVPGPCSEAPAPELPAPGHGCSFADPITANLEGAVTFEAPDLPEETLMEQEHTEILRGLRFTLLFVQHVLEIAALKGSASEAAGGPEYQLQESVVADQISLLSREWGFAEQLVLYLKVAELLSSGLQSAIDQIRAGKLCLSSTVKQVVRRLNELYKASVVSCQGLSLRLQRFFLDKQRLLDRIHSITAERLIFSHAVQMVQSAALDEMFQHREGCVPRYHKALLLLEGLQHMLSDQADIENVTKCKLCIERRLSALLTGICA
# TruHits interf = counter-screen for ASK1 inhibitors: AlphaScreen optical interference | AlphaScreen TruHits beads, signal interference counterscreen | IC50, µM | shares compounds with ASK1 inh | hit rate 20% among 220 | AID 1159604;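 active means IC50 of 10 µM or lower in the counterscreen; inactive means IC50 above 10 µM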;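 further: loss of AlphaScreen light from TruHits beads alone with no ASK1 enzyme present; potency of signal reduction so a low IC50 flags an assay artifact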
# * marks the source's active call; other numbers are inactive results; i = inactive; / = no result given. A selection: hits, their analogues and other compounds. The true share with any hit is near 2.4%.
SMILES,ASK1 inh,ULK1 inh,TruHits interf
N#C/C(=C\c1cccc(Br)c1)C(=O)Nc1cc([N+](=O)[O-])ccc1F,/,39,/
c1ccc2c(c1)OCC(c1nc(N3CCOCC3)c3cc(-c4cn[nH]c4)ccc3n1)O2 (configuration not stated),37*,-50,>19
COc1ccc(CCNc2nc(Nc3ccc(C(F)(F)F)cc3)nc3c2ncn3-c2ccsc2)cc1,10,-1,/
O=c1[nH]cccc1-c1ccc(Nc2nccc(-c3ccc4nc(C5CC5)[nH]c(=O)c4c3)n2)cc1,43*,70*,>19
CC(C)n1cnc2c(NCc3cccc(C(F)(F)F)c3)nc(N3CCN(Cc4ccc5c(c4)OCO5)CC3)nc21,37*,-16,>20
O=C(NCCO)c1cnc(N2CCCC2CO)s1 (configuration not stated),-20,-7,/
CC(C)n1cnc2c(NCc3nc4ccccc4[nH]3)nc(Nc3ccccn3)nc21,1,25,/
COc1ccc(CC(=O)Nc2cc(Nc3ccccc3C(=O)NC[C@H](O)C(=O)N(C)C)ccn2)cc1,-35,10,/
Cc1ncn(-c2ccc(Nc3nccc(NCC(N)=O)n3)cc2)n1,-7,5,/
c1cc(-n2cnc(N3CCOCC3)n2)ccc1Nc1ncc2ccc(-c3cn[nH]n3)cc2n1,49*,59*,>19
COc1cc(NC(=O)c2cccc(-n3cc(NC(=O)Nc4ccccc4)cn3)c2)cc(OC)c1OC,5,-33,/
CNC(=O)c1ccccc1Nc1cc(Nc2ccc(C(=O)N3CCOCC3)cn2)ncc1C(F)(F)F,8,86*,/
C=CCC1C(C)=NN(C(=O)c2cccc(Br)c2)C1(C)O (configuration not stated),/,0,/
N#Cc1ccc(Nc2ncc(Cl)c(Nc3ccccc3C(N)=O)n2)cc1,-8,46*,/
COc1ccc(-c2cncc(-c3cc(NCc4ccncc4)nc(C)n3)c2)cc1,/,-3,/
c1ccc(Nc2nc(Nc3ccc4c(c3)OCO4)c3ncn(-c4ccsc4)c3n2)cc1,18,13,/
CN(C)c1cccc(Nc2ccc(-n3cc(CC(=O)Nc4ccc5c(c4)OCO5)c4ccccc43)nn2)c1,43*,21,>19
c1ccc(Nc2nc(Nc3ccc(N4CCOCC4)cc3)nc3c2ncn3-c2ccsc2)cc1,29,41,/
Cn1c(=O)cc(N2CCOCC2)n(Cc2cccc(C(F)(F)F)c2)c1=O,/,6,/
Cc1cc(NCc2cccc(C(F)(F)F)c2)nc(Nc2cccc(N(C)C)c2)n1,40*,-6,i
O=C(Cc1cn(-c2ccc(Nc3nccc4ccccc34)nn2)c2ccccc12)Nc1ccc2c(c1)OCO2,46*,10,>22
Cc1ccc(-c2cccc3cnc(Nc4ccc(C(=O)N5CCCC5)cc4)nc23)cn1,-14,63*,/
c1ccc(CCNc2cc(-c3ccccn3)nc(-c3ccncc3)n2)cc1,/,-3,/
Cc1nccn1CC1CCc2c(c3ccccc3n2C)C1=O (configuration not stated),/,2,/
CN(C)c1cccc(Nc2ccc(-n3cc(CC(=O)Nc4ccc(N5CCOCC5)cc4)c4ccccc43)nn2)c1,44*,15,>20
SMILES,ASK1 inh,ULK1 inh,TruHits interf
Nc1nc(NCCCN2CCCC2=O)cc(N2CCC(N3CCOCC3)CC2)n1,-18,-17,/
COc1cc(Nc2nc(-c3ccc(C(N)=O)cc3)nc3c2ncn3C2CCCCC2)cc(OC)c1OC,40*,20,>20
Cc1ncn(-c2ccc(Nc3ncc4cccc(-c5cccc(F)c5)c4n3)cc2)n1,-7,1,/
Cn1cc(-c2ccc3cnc(Nc4ccc(-n5cnc(C(C)(C)C)n5)cc4)nc3c2)cn1,-3,10,/
O=C(NCc1nc2ccccc2[nH]1)c1cccc(N2CCOCC2)n1,2,4,/
FC(F)(F)c1ccc(Cn2cnc3c(Nc4ccc5c(c4)OCO5)nc(Nc4ccccc4)nc32)cc1,41*,-4,>22
COc1cc2nc(NCc3cccnc3)nc(Nc3ccc(N4CCOCC4)cc3)c2cc1OC,21,17,/
COc1cc(Nc2nc(-c3ccc(C(=O)NC4CC4)cc3)nc3c2ncn3CCN2CCCC2=O)cc(OC)c1OC,-5,1,/
COc1ccc(-c2nc(Nc3ccc(NC(C)=O)cc3)c3ncn(-c4ccccc4)c3n2)cc1,9,-6,/
CCc1ccc(OC)c(S(=O)(=O)Nc2ccc3c(c2)CC(=O)N3CC)c1,/,1,/
CCOC(=O)c1ccc(Nc2nc3nonc3nc2Nc2ccc(C(=O)OCC)cc2)cc1,/,6,/
Nc1nc(NCc2cccnc2)cc(NC2CC2)n1,-6,-10,/
NC(=O)c1nccnc1Nc1ccnc(Nc2ccc(N3CCOCC3)cc2)c1,9,17,/
Cc1nn(C)c(C)c1-c1nc2c(N)ncnc2n1C(C)C,-8,-1,/
NC(=O)c1cn[nH]c1N,/,-5,/
c1ccc(-n2cnc3c(Nc4ccc(N5CCOCC5)cc4)nc(Nc4cccnc4)nc32)cc1,40*,11,>16
CCNc1ncc(C(=O)NC2CC2)s1,2,-2,/
CN(C)c1cccc(Nc2cc(Nc3ccccc3)ncn2)c1,37*,-1,>22
COc1cc2nc(Nc3ccc(-n4ccnc4)cc3)nc(Nc3ccc4c(c3)OCO4)c2cc1OC,49*,-162,>20
COc1ccc(CCNC(=O)Cc2cn(-c3ccc(Nc4ccnn4C)nn3)c3ccccc23)cc1,2,16,/
CC(=O)c1cccc(-c2nc(NCc3ccccc3)c3ncn(Cc4ccc(C(F)(F)F)cc4)c3n2)c1,46*,-5,>19
CN1CCN(C(=O)c2ccc(-c3cccc(C(=O)NCc4cccnc4)n3)cc2)CC1,6,9,/
N#Cc1cc(-c2ccnc(Nc3ccc(N4CCCCC4)cc3)n2)cc(N2CCOCC2)c1,5,-5,/
COc1cc(-c2cn[nH]c2)cc2c(=O)[nH]c(C3COc4ccc(C)cc4C3)nc12 (configuration not stated),40*,5,>19
CN(C)c1cccc(Nc2nc3ccc(C(=O)Nc4ccccc4)cc3s2)c1,32,7,/
SMILES,ASK1 inh,ULK1 inh,TruHits interf
Fc1ccc(-c2n[nH]c3ccc(-c4ncn[nH]4)cc23)cc1,-69,71*,/
COc1ccc(/C=C/C(=O)Nc2ccc3[nH]ncc3c2)cc1,-15,7,/
CCN(CC)CCN(CC)CC(=O)Nc1ccccc1Cl,/,1,/
c1ccc2[nH]c(CNc3cc(N4CCC(N5CCOCC5)CC4)ncn3)nc2c1,-2,-4,/
Clc1cnc(Nc2ccc(-n3cnc(N4CCOCC4)n3)cc2)nc1-c1ccno1,-29,7,/
CN(C)c1cccc(Nc2nc(Nc3ccc4c(c3)OCO4)c3ncn(Cc4ccc(C(F)(F)F)cc4)c3n2)c1,50*,32,>18
COc1ccc(CCNc2nc(Nc3cccnc3)ncc2C)cc1,4,-6,/
FC(F)(F)c1ccc(Cn2cnc3c(NCc4cccc(C(F)(F)F)c4)nc(Nc4ccccc4)nc32)cc1,15,0,/
c1ccc(OCCNc2nc(Nc3ccc(N4CCOCC4)cc3)nc3c2ncn3C2CCCCC2)cc1,48*,17,7*
COc1ccc(N2C(=O)CC(NC3CCCCC3C)C2=O)cc1 (configuration not stated),/,-11,/
OC1CCC(Nc2nc3ncnc(NCc4cccc(C(F)(F)F)c4)c3[nH]2)CC1 (configuration not stated),12,3,/
CCN(CC)C(=O)C1CCCN(c2cc(NCCN3CCOCC3)ncn2)C1 (configuration not stated),1,-6,/

# Screens from PubChem.
